# Source: PubChem BioAssay (several laboratories)
# The list is not random: actives were taken first. Their share in the collection is about 4.1%.
# TROY signal inh = inhibitors of TROY-driven NF-kB signaling, primary screen, Q293 LMP1-TROYcd cells, NF-kB luciferase, uHTS | hit rate 0.98% among 360,000 | inhibition, % at 10 µM | Q293 LMP1-TROYcd NF-kB luciferase reporter, 4 h | AID 1347056, 2019;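 active means compounds whose plate-normalised and pattern-corrected inhibition of the luciferase reporter signal at the single screening dose is 50% or more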
# LMP1 NFkB inh = EBV LMP1-driven NF-kappaB luciferase reporter inhibitors, primary screen, cell-based, luminescence, single point; AID 504558, 2011; inhibition, % at 12.5 µM; LMP1-induced NF-kappaB luciferase reporter cells; hit rate 0.69% among 350,000; in the data active means inhibition above about 41%;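 further: 0% = neutral control wells and 100% = reference inhibitor control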
# TRPM1 prom inh = inhibitors of MITF-dependent TRPM1 promoter reporter, primary screen, cell-based, SK-MEL-5, single point, luciferase | hit rate 0.83% among 330,000 | SK-MEL-5 TRPM1 promoter luciferase, 24 h | inhibition, % at 12.5 µM | AID 488899, 2010;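 active means mean inhibition across replicates of 60% or more, whatever share of single replicates reaches that level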
# Shn3 inh set2 = reduction of Shn3 3'UTR firefly luciferase signal, primary screen, Schnurri-3 inhibitor project, cell-based, Clone20 osteoblasts, set 2; Clone20 osteoblast Shn3 3'UTR firefly luciferase, 24 h; hit rate 0.52% among 360,000; inhibition, % at 12.5 µM;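 active means mean inhibition of at least 75% with every replicate also reaching 75%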;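 further: 0% = median of neutral control wells and 100% = pilot-screen positive control compound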
# Peg3 prom inh = Peg3 promoter-driven luciferase inhibitors, primary screen, cell-based, HeLa, luciferase luminescence. HeLa PEG-Prom luciferase reporter, overnight. hit rate 1.7% among 360,000. AID 588405, 2011. inhibition, % at 20 µM;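 active means inhibition of at least 50% at 20 µM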
# TWEAK Fn14 block = inhibitors of TWEAK-Fn14 signaling, primary screen, luciferase reporter cells, uHTS | TWEAK-stimulated Fn14 reporter cells, luciferase luminescence, 8 h | hit rate 2% among 360,000 | inhibition, % at 10 µM | AID 1159606, 2016; in the data active means inhibition above about 50%
# The depositor's hits bear a star; ? = inconclusive; . = no result shown.
SMILES,TROY signal inh,LMP1 NFkB inh,TRPM1 prom inh,Shn3 inh set2,Peg3 prom inh,TWEAK Fn14 block
Fc1c(F)c(C(F)(F)F)c(F)c(F)c1N/N=C\c1cccs1,40,-6,8,21,-14,60*
CC1(C)CC[C@]2(C(=O)n3ccnc3)CC[C@]3(C)[C@H](C(=O)C=C4[C@@]5(C)C=C(C#N)C(=O)C(C)(C)[C@@H]5CC[C@]43C)[C@@H]2C1,75*,90*,94*,94*,106*,106*
CCN(CC)c1ccc(NC(=O)Cn2c(C(C)NC(=O)c3ccc(C)cc3)nc3ccccc32)cc1 (centres undefined),37,-16,8,-6,99*,-5
Cc1cc(C(=O)CSc2nnc(-c3cccs3)o2)c(C)n1-c1ccccc1,-42,58*,39,15,25,2
Cc1cc2ncn(/N=C/c3ccc([N+](=O)[O-])s3)c2cc1C,-1,-3,43,3,73*,0
Cc1nn(C)cc1CN(C)Cc1ccc(OCC(O)CN2CCCCC2)cc1 (centres undefined),8,-4,-20,-1,-28,12
Cc1nnn(-c2nonc2N)c1C(=O)N/N=C/c1cccc2ccccc12,-8,6,-2,9,52*,-34
COc1ccc(/C=N/Nc2nnc(-c3ncc[nH]3)c3ccccc23)cc1,2,-18,-56,-76,-36,-4
CC(=O)Nc1nc(=S)n(-c2ccccc2)[nH]1,-1,2,4,-1,16,-8
O=C(Nc1ccncc1)c1ccc(Cl)c(S(=O)(=O)N2CCc3ccccc32)c1,46,13,38,89*,45,78*
COc1ccc(-c2oc(=O)c3cc(OC)c(OC)cc3c2-c2ccc3c(c2)OCO3)cc1,-31,3,-15,-8,-98,-29
Fc1ccc(N2CCN(c3ncnc4c3nnn4Cc3ccccc3Cl)CC2)cc1,37,24,10,27,33,65*
O=C(Nc1ccsc1C(=O)O)c1cccc(Oc2ccccc2)c1,53*,-25,-8,-6,-181,53*
CCc1ccccc1NC(=O)C1CCN(c2cnccn2)CC1,7,0,6,-3,6,-4
O=C(N/N=C/c1c(O)ccc2ccccc12)c1cccc(C(F)(F)F)c1,42,26,71*,69,68*,41
COc1cccc(OC)c1C(=O)Nc1ccc(CN2CCOCC2)cc1,14,1,6,3,5,-9
CCOc1ccc(OCc2ccc(C(=O)O)o2)cc1,-49,5,45,8,45,52*
Cc1nn(S(=O)(=O)c2ccccc2)c(C)c1Sc1ccc([N+](=O)[O-])cc1,6,-7,-15,7,-3,-9
CN(C)/C(=N\S(=O)(=O)c1ccccc1)c1ccc(F)cc1,-17,1,14,10,15,52*
COC(=O)C1=NNC(C(=O)c2ccco2)C1c1ccccc1 (centres undefined),-13,4,3,14,10,-5
O=C(Cc1cccs1)Nc1cccc(-c2nc3cc4ccccc4cc3[nH]2)c1,57*,-66,-68,-60,-49,74*
O=C(NCCCNC(=O)c1ccco1)c1ccc(Cl)c(Cl)c1,-26,-6,7,9,53*,11
COc1cc(OC)c2c(=O)cc(-c3ccccc3)oc2c1,-96,-24,-43,-108,-275,-72
Cc1c(OCC(=O)N2CCC(C(=O)NCCCC(=O)O)CC2)ccc2c1oc(=O)c1ccccc12,22,-2,10,19,2,7
N#C/C(C(N)=O)=C1/CCCN1Cc1ccccc1,-23,.,.,13,10,15
SMILES,TROY signal inh,LMP1 NFkB inh,TRPM1 prom inh,Shn3 inh set2,Peg3 prom inh,TWEAK Fn14 block
CCN1CCN(Cc2ccc(NC(=O)c3ccc(C)c(NC(=O)c4cccc(-c5cn[nH]c(=O)c5)c4)c3)cc2C(F)(F)F)CC1,-32,61*,19,7,4,-188
CCOc1ccccc1N(C)S(=O)(=O)c1ccc2c(c1)CC(C)N2C(=O)C1CC1 (centres undefined),-7,-3,-17,4,20,-6
S=c1sc2c(N3CCN(Cc4ccccc4)CC3)ncnc2n1-c1ccccc1,56*,5,2,18,14,58*
CCc1cc2c(=O)nc3n(c2s1)Cc1ccccc1/C3=C(/O)c1ccc(F)cc1,-1,-9,-17,-10,33,100*
O=[N+]([O-])c1ccccc1N/N=C/c1ccccc1,-29,-19,-32,-157,-204,15
CCc1ccc(S(=O)(=O)/N=C2\C=C(Nc3ccc(C(=O)O)cc3)C(=O)c3ccccc32)cc1,48,0,16,-14,15,96*
Cc1ccc(Nc2c(-c3ccccn3)nc3cc(C)ccn23)cc1,1,?,64*,95*,39,-2
Oc1[nH]c2ccccc2c1N=Nc1c(F)c(F)c(Cl)c(F)c1F,-37,69*,.,-20,-36,1
CC1(CCc2ccccc2)NC(=O)N(CC(=O)N2CC(=O)Nc3ccccc32)C1=O (centres undefined),5,-4,-2,.,16,-4
COc1ccc(/C=N/n2c(C3CCCCC3)n[nH]c2=S)c(OC)c1,10,-2,-6,3,15,-26
COC(=O)C1=C(C(=O)OC)[C@@H]2N(Cc3ccccc3)c3ccccc3[C@@]23C[C@@H](C(=O)OC)N(C(=O)c2cc(C)oc2C)C3=N1,1,-2,-1,-1,55*,33
CN(C)CCCN(C(=O)COc1ccccc1)c1nc2ccc(F)cc2s1,-14,-8,4,3,-19,-27
O=C(CCCCCn1c(=S)[nH]c2ccc(N3CCOCC3)cc2c1=O)NCc1cccc(Cl)c1,4,1,-2,5,23,7
O=C(C(=Cc1ccc(F)cc1)C(=O)c1ccccc1)c1ccccc1,-56,.,.,0,100*,78*
CC(C)CC(=O)Nc1nnc(S(=O)(=O)N2c3ccccc3CC2C)s1 (centres undefined),2,4,2,20,4,-17
CCC(=O)N(CCc1ccccc1C)Cc1cc2ccc(C)cc2[nH]c1=O,16,0,0,-9,25,1
O=C(O)CSc1nnc(COc2ccc(Br)cc2)n1-c1ccccc1,11,2,-8,12,5,10
Cc1ccc(C#N)c(SCc2cc3c(cc2Cl)OCO3)n1,-8,-7,-14,14,1,-5
O=S(=O)(NC(=S)c1ccccc1)c1ccccc1,1,-10,3,2,8,-20
